Data taken from PubChem BioAssay AID1159580 (chemical genetic matrix, 2015).
Screen size: about 5,500 compounds; about 2,000 (36%) were called active. Another 18% or so got no clear call; they are omitted. Cut-off read from the data, not from the text of the source: active = normalized growth mostly below about 0.91 (no sharp cut-off); inconclusive = no clear call, values can overlap the other calls; inactive = mostly above about 0.92. This is one part of the list.

Experiment: chemical genetic growth profiling, strain panel (AID 1159580);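 note: tested at 20 µM; growth read once vehicle control cultures reached saturation at 30 °C; 1 = growth at the plate median or of vehicle wells; lower values mean less growth of the strain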
Conditions: growth OD

Measured: normalized growth

COc1cc(OC)c2c(=O)c(-c3ccccc3)c(C)oc2c1OC
inactive: S. cerevisiae deletion strains, locus YJR043C, strain POL32, active compounds read low 1.01 | S. cerevisiae deletion strains, locus YJR075W, strain HOC1, active compounds read low 1.02 | S. cerevisiae deletion strains, locus YKL009W, strain mrt4, active compounds read low 1 | S. cerevisiae deletion strains, locus YKL068W, active compounds read low 1 | S. cerevisiae deletion strains, locus YKL085W, strain MDH1 (second series), active compounds read low 0.996 | S. cerevisiae deletion strains, locus YKL085W, strain MDH1, active compounds read low 0.996 | S. cerevisiae deletion strains, locus YKL160W, strain elf1, active compounds read low 1 | S. cerevisiae deletion strains, locus YKL190W, strain CNB1, active compounds read low 1.01 | S. cerevisiae deletion strains, locus YKR001C, strain vps1, active compounds read low 0.993 | S. cerevisiae deletion strains, locus YKR026C, strain gcn3, active compounds read low 0.966 | S. cerevisiae deletion strains, locus YKR091W, strain srl3, active compounds read low 0.962 | S. cerevisiae deletion strains, locus YLL001W, strain dnm1, active compounds read low 1.01 | S. cerevisiae deletion strains, locus YLL026W, active compounds read low 0.984 | S. cerevisiae deletion strains, locus YLL041C, strain sdh2, active compounds read low 1 | S. cerevisiae deletion strains, locus YLR027C, strain aat2, active compounds read low 0.982 | S. cerevisiae deletion strains, locus YLR039C, strain RIC1, active compounds read low 0.984 | S. cerevisiae deletion strains, locus YLR058C, strain SHM2, active compounds read low 1.01 | S. cerevisiae deletion strains, locus YLR102C, strain apc9, active compounds read low 0.999 | S. cerevisiae deletion strains, locus YLR221C, strain rsa3, active compounds read low 0.957 | S. cerevisiae deletion strains, locus YLR258W, strain gsy2, active compounds read low 0.987 | S. cerevisiae deletion strains, locus YLR262C, strain YPT6 (second series), active compounds read low 0.951 | S. cerevisiae deletion strains, locus YLR262C, strain YPT6, active compounds read low 0.989 | S. cerevisiae deletion strains, locus YLR268W, strain sec22, active compounds read low 0.972 | S. cerevisiae deletion strains, locus YLR320W, strain mms22, active compounds read low 0.984 | S. cerevisiae deletion strains, locus YLR330W, strain CHS5, active compounds read low 1.01 | S. cerevisiae deletion strains, locus YLR342W, strain FKS1 (second series), active compounds read low 1.01 | S. cerevisiae deletion strains, locus YLR342W, strain FKS1, active compounds read low 0.956 | S. cerevisiae deletion strains, locus YLR357W, strain rsc2, active compounds read low 0.986 | S. cerevisiae deletion strains, locus YLR370C, strain arc18, active compounds read low 0.977 | S. cerevisiae deletion strains, locus YLR371W, strain rom2, active compounds read low 1 | S. cerevisiae deletion strains, locus YLR384C, strain iki3, active compounds read low 0.98 | S. cerevisiae deletion strains, locus YLR418C, strain cdc73, active compounds read low 1.03 | S. cerevisiae deletion strains, locus YML016C, strain PPZ1, active compounds read low 1.01 | S. cerevisiae deletion strains, locus YML032C, strain rad52, active compounds read low 0.997 | S. cerevisiae deletion strains, locus YML120C, strain ndi1, active compounds read low 0.973 | S. cerevisiae deletion strains, locus YML124C, strain tub3, active compounds read low 0.989 | S. cerevisiae deletion strains, locus YMR058W, strain fet3, active compounds read low 0.988 | S. cerevisiae deletion strains, locus YMR078C, strain ctf18, active compounds read low 0.99 | S. cerevisiae deletion strains, locus YMR125W, strain sto1, active compounds read low 0.981 | S. cerevisiae deletion strains, locus YMR129W, active compounds read low 0.972 | S. cerevisiae deletion strains, locus YMR205C, strain PFK2, active compounds read low 0.95 | S. cerevisiae deletion strains, locus YMR223W, strain ubp8, active compounds read low 0.996 | S. cerevisiae deletion strains, locus YMR231W, strain pep5, active compounds read low 0.992 | S. cerevisiae deletion strains, locus YMR263W, strain SAP30, active compounds read low 1.02 | S. cerevisiae deletion strains, locus YMR307W, strain GAS1, active compounds read low 1.02 | S. cerevisiae deletion strains, locus YNL067W, strain RPL9B, active compounds read low 1.02 | S. cerevisiae deletion strains, locus YNL071W, strain lat1, active compounds read low 0.984 | S. cerevisiae deletion strains, locus YNL128W, strain TEP1, active compounds read low 1.04 | S. cerevisiae deletion strains, locus YNL153C, strain GIM3, active compounds read low 1.01 | S. cerevisiae deletion strains, locus YNL209W, strain ssb2, active compounds read low 0.982 | S. cerevisiae deletion strains, locus YNL233W, strain BNI4, active compounds read low 1 | S. cerevisiae deletion strains, locus YNL248C, strain rpa49, active compounds read low 1.01 | S. cerevisiae deletion strains, locus YNL250W, strain rad50, active compounds read low 0.994 | S. cerevisiae deletion strains, locus YNL271C, strain bni1, active compounds read low 1 | S. cerevisiae deletion strains, locus YNL298W, strain CLA4, active compounds read low 1.01 | S. cerevisiae deletion strains, locus YNL307C, strain MCK1, active compounds read low 0.978 | S. cerevisiae deletion strains, locus YNL322C, strain KRE1 (second series), active compounds read low 0.979 | S. cerevisiae deletion strains, locus YNL322C, strain KRE1, active compounds read low 1.01 | S. cerevisiae deletion strains, locus YNR049C, strain mso1, active compounds read low 0.976 | S. cerevisiae deletion strains, locus YNR052C, strain pop2, active compounds read low 1.01 | S. cerevisiae deletion strains, locus YOL006C, strain TOP1, active compounds read low 1.02 | S. cerevisiae deletion strains, locus YOL012C, strain htz1 0.978 | S. cerevisiae deletion strains, locus YOL147C, strain pex11, active compounds read low 0.992 | S. cerevisiae deletion strains, locus YOR001W, strain rrp6, active compounds read low 1.01 | S. cerevisiae deletion strains, locus YOR061W, strain CKA2, active compounds read low 1.01 | S. cerevisiae deletion strains, locus YOR069W, strain VPS5, active compounds read low 1 | S. cerevisiae deletion strains, locus YOR070C, strain gyp1, active compounds read low 0.987 | S. cerevisiae deletion strains, locus YOR080W, strain dia2, active compounds read low 0.989 | S. cerevisiae deletion strains, locus YOR083W, strain WHI5, active compounds read low 1.01 | S. cerevisiae deletion strains, locus YOR106W, strain vam3, active compounds read low 0.994 | S. cerevisiae deletion strains, locus YOR136W, strain idh2, active compounds read low 0.993 | S. cerevisiae deletion strains, locus YOR144C, strain elg1, active compounds read low 0.999 | S. cerevisiae deletion strains, locus YOR184W, strain ser1, active compounds read low 0.999 | S. cerevisiae deletion strains, locus YOR265W, strain rbl2, active compounds read low 0.987 | S. cerevisiae deletion strains, locus YOR270C, strain vph1, active compounds read low 0.989 | S. cerevisiae deletion strains, locus YOR290C, strain snf2, active compounds read low 0.933 | S. cerevisiae deletion strains, locus YOR316C, strain cot1, active compounds read low 1 | S. cerevisiae deletion strains, locus YPL051W, strain arl3, active compounds read low 1 | S. cerevisiae deletion strains, locus YPL055C, strain LGE1, active compounds read low 1.04 | S. cerevisiae deletion strains, locus YPL078C, strain atp4, active compounds read low 0.995 | S. cerevisiae deletion strains, locus YPL106C, strain sse1, active compounds read low 0.942 | S. cerevisiae deletion strains, locus YPL240C, strain hsp82, active compounds read low 0.983 | S. cerevisiae deletion strains, locus YPL241C, strain CIN2, active compounds read low 1.01 | S. cerevisiae deletion strains, locus YPR119W, strain clb2, active compounds read low 0.99 | S. cerevisiae deletion strains, locus YPR141C, strain kar3, active compounds read low 1 | S. cerevisiae deletion strains, locus YPR163C, strain tif3, active compounds read low 0.992 | S. cerevisiae deletion strains, locus YPR167C, strain met16, active compounds read low 1 | S. cerevisiae deletion strains, strain wtn01, active compounds read low 0.997 | S. cerevisiae strains, strain wild type, active compounds read low 1.02
